Reference: PubChem BioAssay AID1851 (National Center for Advancing Translational Sciences (NCATS), 2009)
About 5,700 (36%) of roughly 16,000 compounds were called active. Roughly 24% stayed inconclusive and do not appear here. Calls follow the shape of the dose curve; as a rule, active = well fitted curve in the direction sought with a large enough effect; inconclusive = small, poorly fitted or top-dose-only effect, or effect the other way; inactive = no such curve, though single readings can be large or run the other way. This is one part of the list.

target: Cytochrome P450 1A2 (Homo sapiens) (UniProt P05177); assay: Cytochrome panel assay with activity outcomes; conditions: recombinant CYP, pro-luciferin dealkylation, luminescence, p450-cyp1a2; series mostly up to 57.1 µM; activity, negative = inhibition: at the top concentration
% is scaled to controls: 0 for no effect and ±100 for the full control effect.

Cytochrome P450 1A2 (Homo sapiens), sequence (P05177 whole entry, looked up): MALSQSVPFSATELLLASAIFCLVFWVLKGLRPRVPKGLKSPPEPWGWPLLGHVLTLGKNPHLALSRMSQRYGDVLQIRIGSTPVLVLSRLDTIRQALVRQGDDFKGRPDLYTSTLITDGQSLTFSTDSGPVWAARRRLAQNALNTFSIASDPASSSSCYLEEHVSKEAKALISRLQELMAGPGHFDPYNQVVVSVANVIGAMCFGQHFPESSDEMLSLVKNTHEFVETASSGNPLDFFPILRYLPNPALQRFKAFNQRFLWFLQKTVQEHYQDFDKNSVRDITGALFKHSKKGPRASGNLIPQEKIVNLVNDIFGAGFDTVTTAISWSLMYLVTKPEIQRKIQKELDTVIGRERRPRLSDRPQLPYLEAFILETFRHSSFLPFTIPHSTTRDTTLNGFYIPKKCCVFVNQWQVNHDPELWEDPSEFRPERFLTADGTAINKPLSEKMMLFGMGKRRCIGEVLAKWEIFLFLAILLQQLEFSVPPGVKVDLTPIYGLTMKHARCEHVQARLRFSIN

activity, negative = inhibition, inactive:
O=C(O)c1ccccc1CN1CCC[C@@H](C(=O)O)C1 -5.22% [at 11.4 µM]
Cc1ccc(-n2nnnc2SCC(=O)NNC(=O)c2ccco2)c(C)c1 -8.95%
CO[C@@H](NC(N)=O)C(=O)O -6.36% [at 2.29 µM]
CC(C)(C)c1ccc(COC(=O)CNC(=O)CNC(=O)Cc2ccccc2)cc1 -5.5%
CC(=O)NS(=O)(=O)c1ccc(NC(=S)NC(=O)c2ccco2)cc1 7.37%
Cc1ccc(-c2ccc(=O)n(CC(=O)NCCN(C)C)n2)cc1 -2.76%
C[C@H](N)C(=O)O -18.8%
O=C(NCC(c1cccnc1)N1CCOCC1)Nc1ccccc1 (stereo not given) -22.3%
CC(N)=NCCCC[C@H](N)C(=O)O -6.11%
C[N+](C)(C)CCCCCNCC12CC3CC(CC(C3)C1)C2 0.614%
CC[C@@H]1CN2CCc3cc(OC)c(OC)cc3[C@H]2C[C@@H]1C[C@H]1NCCc2cc(OC)c(OC)cc21 -3.72% [at 25.6 µM]
CCCc1cc(=O)oc2cc(OCc3cc(OC)c(OC)c(OC)c3)c(Cl)cc12 -5.56%
CC(C)(C)NC(=O)NC(=O)CSc1nnc2ccccn12 -9.41%
CCOC(=O)C1=C(CSc2nc3ccccc3s2)NC(=O)NC1c1cc(C)ccc1C (stereo not given) -22.3%
Cn1nc(-c2ccc(N3CCOCC3)c(NS(=O)(=O)c3ccc(Cl)cc3)c2)c2ccccc2c1=O -9.5%
CC(=O)N1CCC[C@@]2(CCN(Cc3ccccc3)C2)C1 7.35%
CC(=O)[C@@]1(O)CC[C@H]2[C@H]3C[C@@H](C)C4=CC(=O)C=C[C@]4(C)[C@@]3(F)[C@@H](O)C[C@]21C -14.8% [at 25.6 µM]
O=C(O)c1cccc(CN2CCCCC2)c1 -16.7% [at 11.4 µM]
C[C@@H](c1ccccc1)N1C(=O)[C@H]2[C@H]3[C@H](O)[C@H](O)C/C(=N/OC[C@@H](O)COCc4ccco4)[C@H]3CC[C@@H]2C1=O -3.98% [at 11.4 µM]
COc1ccc(O[C@H]2C=C[C@@H](c3ccccc3)O[C@@H]2CO/N=C(\C)CCN2CCc3nc(-c4ccccc4)c(-c4ccccc4)cc3C2)cc1 -6.98% [at 11.4 µM]
O=C(NCCN1CCN(Cc2ccccc2)CC1)C1CC(=O)N(C2CCCC2)C1 (stereo not given) -4.83%
O=C1C2=CC[C@@H]3C(=O)N(c4ccc(F)cc4F)C(=O)[C@H]3[C@H]2[C@H](O)[C@H]2O[C@H]12 -3.38% [at 11.4 µM]
Cc1cccc(N(CC(=O)N2CCOCC2)S(C)(=O)=O)c1 16.1%
CC(=O)Nc1ccc(NC(=O)C/C(C)=N/NC(=O)C(=O)N2CCCC2)cc1 1.33%
COc1ccc(CC(=O)N2CCN(c3ccc(C4=NNC(=O)CC4C)cc3)CC2)cc1 (stereo not given) 3.77%
COc1ccc(/C=N/NC(=O)c2cccc([N+](=O)[O-])c2)cc1OS(=O)(=O)c1ccc(C)cc1 -9.99%
COC(=O)C/C=C\[C@@H](C)[C@@H](/C=N\OC[C@@H]1O[C@H](c2ccccc2)C=C[C@@H]1Oc1ccc(OC)cc1)OC 10.1% [at 11.4 µM]
C[C@H]1CC(C)(C)C[C@@](OCCN2CCCCC2)(c2ccccc2)C1 0.209% [at 11.4 µM]
COC(=O)C/C=C1\c2ccccc2[C@H](OC)[C@H]1C -6.47% [at 11.4 µM]
O[C@H](C[C@@H]1CCCCN1)c1ccc2c(c1)oc1ccccc12 -10.4% [at 2.29 µM]
CC[N+](CC)(CC)CCOc1cccc(OCC[N+](CC)(CC)CC)c1OCC[N+](CC)(CC)CC 10.9%
Cn1c(=O)n(C)c2cc(S(=O)(=O)O)ccc21 8.35%
CO[C@H]1COC(=O)[C@H](C)NC(=O)C/C=C\[C@@H](C)[C@@H](NS(=O)(=O)c2ccc(C)cc2)COC(=O)C/C=C\[C@@H]1C -0.0135% [at 11.4 µM]
CCOC(=O)CCCNC(=O)CCCNC(=O)C(c1ccccc1)c1ccccc1 -14.8%
COc1ccc2c(C=Nc3c(C)n(C)n(-c4ccccc4)c3=O)c(O)n(Cc3ccco3)c(=O)c2c1 -11.1%
COc1ccc(NC2=NC(=S)N(c3ccc(C)cc3)C23CCCCC3)cc1 9.01%
CCOC(=O)C(C)(C)[C@H](O)C(C)C -1.66% [at 11.4 µM]
CN[C@@H](c1ccncc1)[C@@H](NC)c1ccncc1 -13.3% [at 11.4 µM]
COc1ccccc1CN1CCC2(CC1)CCN(S(=O)(=O)c1ccccc1)CC2 -1.13%
CC(C)CO/N=C1/[C@H]2O[C@@H]2[C@@H](O)[C@H]2[C@H]1CCn1c(=O)n(C)c(=O)n12 8.17% [at 11.4 µM]
c1ccc(-n2ncc3c(NCCCN4CCOCC4)ncnc32)cc1 -22.5%
O=C(c1cc(C(F)(F)F)cc(C(F)(F)F)c1)N1CCC[C@@]2(CCN(c3ncccn3)C2)C1 -18.7%
COc1ccc(Cc2nnc(NC(=O)CSc3ccc(C)cc3)s2)cc1OC -19.1%
O=C(/C=C/c1ccc(Cl)cc1)Nc1ccc(N2CCCCC2)cc1 -7.34%
CNc1ncnc2c1ncn2[C@@H]1O[C@@H](CO)[C@H](O)[C@@H]1O -5.83%
Oc1c([C@H](Nc2ccccn2)c2ccccc2)ccc2cccnc12 -21.9% [at 2.29 µM]

AC50, inactive:
CN(C)CCN1C(=O)C(O)=C(C(=O)c2cc3ccccc3o2)C1c1cccc(Br)c1 (stereo not given)

AC50, active:
N#Cc1cc(-c2ccccc2)cnc1Sc1ccc(Cl)cc1 1780 nM
COC(=O)N1CCC2(CCN(C(=O)Nc3cccc(F)c3)CC2)CC1 12600 nM
CC(=O)Nc1sc2c(c1C(N)=O)CCCC2 3160 nM
COc1cccc(-c2nc(NCc3cccnc3)c3ccccc3n2)c1 158 nM
CCNc1ncc2nc(-c3ccccc3)c(=O)n(C)c2n1 398 nM
COc1ccc(CCNC(=O)c2ccc3c(=O)n(Cc4ccco4)c(=S)[nH]c3c2)cc1OC 25100 nM
CN(C)Cc1ccccc1-c1cc(NCc2cccs2)ncn1 25100 nM
CC1(C)Cc2c(ccc3ccccc23)C(=O)N1 3550 nM
CCOC(=O)c1cccc(NC(=O)COc2ccc([N+](=O)[O-])cc2)c1 12600 nM
c1cncc(CNc2ccnc(-c3ccc4c(c3)OCO4)n2)c1 126 nM
CCN(CC)CCOC(=O)c1c(C)n(C)c2ccc(OC)cc12 1410 nM
CN1CCN(c2ncnc3ccc(-c4cccc(C#N)c4)cc23)CC1 1260 nM
CNc1nc(-c2cccc(C#N)c2)nc2ccccc12 79.4 nM
Cc1oc2c(C)c(O)ccc2c(=O)c1-c1ccc2ccccc2n1 2240 nM
Cc1cccc(CNc2nc(-c3ccc4c(c3)OCO4)nc3ccccc23)c1 631 nM
O=C(Cc1ccccc1)NC(=S)Nc1cc(C(F)(F)F)ccc1Cl 2000 nM
CCOC(=O)C(=CNc1ncccc1C)C(=O)OCC 1120 nM
COCCNc1nc(-c2ccc(N(C)C)cc2)nc2ccccc12 631 nM
Cc1cc(C)nc(NC(=O)/C=C/c2ccc(Cl)cc2Cl)c1 3160 nM
O=C(NCCCc1ccccc1)c1cccs1 11200 nM
O=C(COc1cccc2ccccc12)NNC(=O)c1cccs1 8910 nM
Cc1cc(C)c2c(N)c3ccccc3nc2n1 2240 nM
COCCNC(=O)COC(=O)/C=C/c1cnc2ccccc2n1 7080 nM
c1ccc(-c2cccc(N3CCC4(CCNCC4)CC3)c2)cc1 15800 nM
NCCSc1nc2ccccc2s1 316 nM
CC1=C(C)/C(=N\OC(=O)/C=C/c2ccccc2)C=CC1=O 14100 nM
Cc1ccc2nc(SCC(=O)Nc3nnc(SCC(N)=O)s3)[nH]c2c1 14100 nM
COc1ccc2nc(SCC(=O)Nc3ccc4c(c3)OCCO4)[nH]c2c1 5620 nM
Cc1ccc2nc(SCC(=O)c3ccc4c(c3)OCO4)[nH]c2c1 1000 nM
CCOC(=O)NC(=O)CSc1nc2ccc(OCC)cc2[nH]1 2510 nM
COc1ccc2nc(SCC(=O)c3ccco3)[nH]c2c1 7080 nM
O=C(N/N=C\c1ccc2c(c1)CCC2)c1ccccc1O 2000 nM
CCN(CC)c1nc2ccccc2[nH]1 15800 nM
CCOC(=O)c1c(C)oc2c1c(C=NC1CCS(=O)(=O)C1)c(O)c1ccccc12 (stereo not given) 1260 nM
CCOC(=O)c1c(C)oc2c1cc(O)c1ccccc12 63.1 nM
CCCCCOC(=O)c1c(N)n(CCOC)c2nc3ccccc3nc12 1000 nM
C=C(C)C1Cc2nc(N)nc(C)c2C1 (stereo not given) 3160 nM
Cc1ccc(C2CC2C(=O)NN)cc1 (stereo not given) 316 nM
O=C1C2=C(Nc3cc([N+](=O)[O-])ccc3N2)O[C@@H]1c1c[nH]c2ccc(COc3ccccc3)cc12 2510 nM
Cc1cc2c(cc1C)NC1=C(N2)O[C@H](c2c[nH]c3ccc(COc4ccccc4)cc23)C1=O 2510 nM
CC(C)NC(=O)C(C)n1cccc1C(=O)c1ccccc1 (stereo not given) 25100 nM
Cc1ccc(-n2nc3c(c2NC(=O)c2cccs2)CSC3)cc1 1580 nM
Cn1c(=O)n(C)c2cc(/C=N/n3cnnc3)ccc21 6310 nM
